Assay outcomes (PubChem BioAssay)
This is a sample that favours compounds with a hit; in the whole collection about 5.3% have one here.
JMJD2E inh: qHTS Assay for Inhibitors of Human Jumonji Domain Containing 2E (JMJD2E); Lysine-specific demethylase 4E (Homo sapiens), B2RXH2; JMJD2E catalytic domain, FDH-coupled NADH fluorescence (FDH is formaldehyde dehydrogenase); Potency, µM (doses to about 57.1 µM), inactives show top-dose activity change, negative = inhibition, most hits filed as inhibitors; 230,000 tested, 1.6% active; active = well fitted inhibition curve with a large enough effect, not every such curve was filed as active; inconclusive = small, poorly fitted or top-dose-only effect, or another doubt; inactive = no such curve, though single readings can be large or run the other way;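 note: potency is the fitted concentration of half-maximal effect; 0% = wells with enzyme and -100% = buffer wells without enzyme; nearly all actives have a fitted effect of over 50% in size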
Target sequence (B2RXH2 1-337 limits assumed): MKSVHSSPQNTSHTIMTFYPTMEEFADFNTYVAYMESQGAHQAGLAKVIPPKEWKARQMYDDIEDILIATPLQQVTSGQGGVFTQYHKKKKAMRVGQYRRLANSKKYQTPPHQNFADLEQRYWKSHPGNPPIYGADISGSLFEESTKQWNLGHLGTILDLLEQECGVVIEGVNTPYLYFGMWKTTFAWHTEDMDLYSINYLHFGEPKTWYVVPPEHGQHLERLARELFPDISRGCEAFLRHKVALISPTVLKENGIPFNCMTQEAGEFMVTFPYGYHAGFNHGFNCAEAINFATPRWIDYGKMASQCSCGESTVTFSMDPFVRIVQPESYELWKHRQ
Tau FP inhib: qHTS for Inhibitors of Tau Fibril Formation, Fluorescence Polarization; K18 P301L tau heparin fibrillization, Alexa594 FP, 6 h; Potency, µM (highest dose often 57.7 µM), for the others: top-dose activity, negative = inhibition, actives largely listed as inhibitors; 280,000 tested, 0.39% active; Microtubule-associated protein tau (Homo sapiens), P10636; note: potency is the fitted concentration of half-maximal effect; nearly all actives have a fitted effect of over 55% in size
Target sequence (P10636 561-689 P618L limits assumed): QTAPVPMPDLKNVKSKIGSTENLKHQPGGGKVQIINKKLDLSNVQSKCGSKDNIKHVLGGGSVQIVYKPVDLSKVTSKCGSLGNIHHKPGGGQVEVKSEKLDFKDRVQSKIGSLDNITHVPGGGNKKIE
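K18 P301L tau (15 uM unlabeled/0.24 uM Alexa 594-labeled, final) + compound + heparin 20 uM final; 100 mM NaOAc pH 7; 6 hr 37 C; ThT 30 uM final added, 1 hr RT; FP ex 555/em 632 nm.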
Tau ThT inhib: qHTS for Inhibitors of Tau Fibril Formation, Thioflavin T Binding. Microtubule-associated protein tau (Homo sapiens), P10636. recombinant tau K18 P301L, heparin-induced fibrillization, ThT fluorescence. AID 1460, 2008. 270,000 tested, 2.1% active. Potency, µM (doses to about 57.4 µM), inactives show at the top dose activity, negative = inhibition, most hits filed as inhibitors; note: potency is the fitted concentration of half-maximal effect; nearly all actives have a fitted effect of over 55% in size
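Recombinant human tau K18 fragment […] carrying P301L, 15 uM unlabeled plus 0.24 uM Alexa 594-labeled, was fibrillized with 20 uM heparin in 100 mM sodium acetate pH 7 for 6 hr at 37 C; 30 uM ThT fluorescence read after 1 hr.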
Tau fluor cs: Counterscreen qHTS for Inhibitors of Tau Fibril Formation, Fluorescence Polarization; tau K18 P301L (four-repeat tau fragment) Alexa594 fluorescence, heparin fibrillization; Potency, µM (highest dose often 57.7 µM), for inactives: at the top dose activity change, negative = decrease; 280,000 tested, 0.93% active; AID 1463, 2008; note: potency is the fitted concentration of half-maximal effect; nearly all actives have a fitted effect of over 55% in size
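Human K18 P301L tau (15 uM unlabeled plus 0.24 uM Alexa 594-labeled, final) in 100 mM sodium acetate pH 7 was mixed with compound and 20 uM heparin and incubated 6 hr at 37 C.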
Sfp PPTase inh: qHTS Assay for Inhibitors of Bacillus subtilis Sfp phosphopantetheinyl transferase (PPTase); 4'-phosphopantetheinyl transferase ffp (Bacillus subtilis), Q9F4F7; Biochemical Sfp PPTase activity, qHTS; Potency, µM, for the others: largest response in the series, negative = inhibition, hits mostly inhibitors; 310,000 tested, 3.5% active;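 note: the enzyme is Sfp with the accession as filed and its product quenches rhodamine fluorescence; potency is the fitted concentration of half-maximal effect; 0% = enzyme reaction without inhibitor and -100% = no enzyme wells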
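After 15 min at room temperature with compound, 15 nM Sfp received 5 uM rhodamine-CoA plus 12.5 uM BHQ-2-ybbR (50 mM Hepes pH 7.6, 10 mM MgCl2). Rate came from the fluorescence difference over 30 min, ex 525/em 598 nm.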
FBPA coupling cs: qHTS Assay for Inhibitors of Fructose-1,6-bisphosphate Aldolase from Giardia Lamblia: Coupling assay counterscreen; coupling enzyme system counterscreen, AmpLite Red fluorescence; activity change, negative = inhibition, % at 58.2 µM, hits read low; 290,000 tested, 0.67% active; AID 2472, 2010; in the data active = activity change below about -30%
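Final compound at 57.5 uM, incubated 10 min at RT with coupling enzyme reagent (glyceraldehyde-3-phosphate), then 20 min with substrate and AmpLite Red detection. Fluorescence read at 525/598 nm; tests interference with the coupling assay, not aldolase inhibition.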
* marks the source's active call; other numbers are inactive results; ? = inconclusive; . = no result given; [ ] = dose if it differs, or a comment. Unless noted, calls come from the whole dose curve; as a rule, active = well fitted curve in the direction sought with a large enough effect; inconclusive = small, poorly fitted or top-dose-only effect, or another doubt; inactive = no such curve, though single readings can be large; an effect the other way counts as inactive or inconclusive. Unless noted, % is set by controls: 0 for no effect and ±100 for the full control effect.

SMILES	JMJD2E inh	Tau FP inhib	Tau ThT inhib	Tau fluor cs	Sfp PPTase inh	FBPA coupling cs
COc1ccc(-n2nc([N+](=O)[O-])c(=NCc3ccco3)n2O)cc1	-15%	1%	10µM*	-29%	-28%	0
Cc1cccnc1Nc1nc(-c2ccc(O)c(O)c2)cs1	?	-2%	7.9µM*	13µM*[quencher]	50µM*	-20
Cc1oc(-c2ccccc2Cl)nc1CSc1nncn2c1cc1occc12	.	?	?	-26%	.	.
Cc1cc(C)nc(Sc2nc(Cl)nc(N(c3ccccc3)c3ccccc3)n2)n1	-4%	?	?	-15%	25µM*	4
COc1cccc(Cn2c(=O)n(-c3cc(C)cc(C)c3)c(=O)c3oc4ccccc4c32)c1	.	-4%	1%	-1%	.	.
CCN(CC)S(=O)(=O)c1ccc2c(c1)N(CC(=O)Nc1ccc(F)cc1F)C(=O)C1CCCN21 (centres undefined)	.	4%	-3%	-14%	.	.
NS(=O)(=O)c1ccc(-c2ccc(/C=N/Nc3ccc(C(=O)O)cc3)o2)cc1	?	6%	.	?	50µM*	-7
O=C(Nc1ccc(N2CCOCC2)cc1)c1cc2c(s1)CCCCC2	-22%	8%	10µM*	?	6%	2
CSc1nn(Cc2cccc(Cl)c2)c(N(C(C)=O)C(C)=O)c1S(=O)(=O)c1ccccc1	.	?	?	-19%	.	.
COCCCNC(=S)Nc1cccc2ncccc12	-10%	-5%	-10%	-3%	-14%	-33*
N=C1/C(=C/c2ccc(-c3cccc(C(=O)O)c3)o2)C(=O)N=C2SC=C(c3ccccc3)N12	?	15%	4.5µM*	-7%	-53%	-10
Cc1cc(C)n2nc(SCC(=O)N/N=C/c3cccc(Br)c3)nc2n1	4%	?	3%	10%	-12%	-32*
COc1ccc(C2C=C3CNS(=O)(=O)C3CC2OC(=O)c2ccc(C(F)(F)F)cc2)cc1 (centres undefined)	.	.	.	.	5%	-11
O=C1/C(=C/c2ccccn2)COc2ccccc21	6%	2%	?	0%	-21%	-4
Cc1ccc(NC(=S)Nc2ccc3nc(-c4ccccn4)c(-c4ccccn4)nc3c2)cc1C	?	-14%	?	-29%	-18%	-53*
CCOc1ccc(C(=S)N2CCCC2)cc1OC	2%	2%	-2%	0%	14%	3
CCC(C)C(NC(=O)OC(C)(C)C)C(=O)NC1COC2CC(n3cc(F)c(=O)[nH]c3=O)OC12 (centres undefined)	.	.	.	.	-3%	4
O=C(O)COc1ccc(/C=C/c2nc3ccc([N+](=O)[O-])cc3s2)cc1	1%	-11%	2µM*	-24%	4%	0
Cc1nn2c(=O)cc(COC(=O)c3ccc(NC(=O)c4cccc(Br)c4)cc3)nc2s1	.	?	-7%	-12%	.	.
CCN(CC)c1ccc(/C=N/NC(=O)OC)c(O)c1	13µM*	12%	?	-29%	-21%	-2
C=CCc1ccccc1OCC(O)CN1CCN(CCN2C(=O)c3cccc4cccc(c34)C2=O)CC1 (centres undefined)	?	-4%	1%	-1%	5.6µM*	-10
O=[N+]([O-])c1ccc(N2CCN(C(=S)NCc3ccc(Cl)cc3)CC2)cc1	-4%	?	?	?	14%	-1
Cc1ccc(N2CCN(c3ccc(C)cc3)C2c2ccncc2)cc1	4%	0%	?	-20%	45µM*	0
CCOC(=O)c1oc2cccc(OCC(O)CNC(C)C)c2c1C (centres undefined)	?	-2%	-2%	-9%	28µM*	-76*
CC(=O)c1cccc(NC(=O)CSc2nc3c(=O)n(C)c(=O)n(C)c3n2C)c1	.	-8%	-1%	-8%	.	.
COc1ccccc1OCC(O)Cn1c(=N)n(Cc2ccccc2)c2ccccc21 (centres undefined)	-7%	-5%	6%	3%	-12%	-4
O=C(O)C1CCN(C(=O)c2ccccc2Cl)CC1	0%	2%	2%	-4%	3%	5
CCc1ccc2oc(-c3cc(N=Cc4cccc(OC)c4O)ccc3O)nc2c1	-23%	7%	14µM*	?	-6%	-2
